# According to article PMC7862700, “An all-to-all approach to the identification of sequence-specific readers for epigenetic DNA modifications on cytosine”:
# How the values were obtained:
# Assay in all cases: DAPPL (digital affinity profiling via proximity ligation, sequencing); 10 mM Tris-HCl pH 7.5, 50 mM NaCl, 1 mM DTT, 4% glycerol, room temperature, 30 min; GST-TFs on glutathione beads, 16-mer random dsDNA library, 0.1% formaldehyde crosslink after washing; high values mean tight binding
# FLI1 = target: T1, FLI1 (Homo sapiens, UniProt Q01543 1-452); settings: protein: recombinant; tags: N-terminal GST; dsDNA, one strand shown
# T1 sequence: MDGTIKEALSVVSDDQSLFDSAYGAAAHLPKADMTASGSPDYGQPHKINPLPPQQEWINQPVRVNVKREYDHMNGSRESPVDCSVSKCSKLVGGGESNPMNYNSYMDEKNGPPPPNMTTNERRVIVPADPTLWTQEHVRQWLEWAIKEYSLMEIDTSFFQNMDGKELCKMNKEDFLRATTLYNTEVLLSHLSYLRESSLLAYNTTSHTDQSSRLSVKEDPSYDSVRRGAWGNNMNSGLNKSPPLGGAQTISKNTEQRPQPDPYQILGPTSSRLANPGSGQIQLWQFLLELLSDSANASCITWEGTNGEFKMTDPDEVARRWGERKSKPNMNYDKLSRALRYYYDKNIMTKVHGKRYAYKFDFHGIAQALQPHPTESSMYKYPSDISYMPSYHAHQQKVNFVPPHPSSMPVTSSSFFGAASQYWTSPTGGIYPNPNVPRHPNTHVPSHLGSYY
# Procedure, shortened: (§1)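 Pools were built from human transcription factors expressed in yeast as GST fusions, captured on glutathione beads and DNA-barcoded, along with a tag-only sample. Incubation with 200 nmole of a 16-mer random double-stranded DNA library lasted 30 min at room temperature in Tris/NaCl/DTT/glycerol buffer, and was followed by washing, 0.1% formaldehyde crosslinking, proximity ligation, PCR amplification and Illumina NextSeq500 sequencing. Binding signal is the quotient of each hexamer's read frequency for a factor and its frequency for the tag-only sample.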
# ELK1 = target: T2, ELK1 (Homo sapiens, UniProt P19419 1-428); settings: protein: recombinant; tags: N-terminal GST; dsDNA, one strand shown
# T2 sequence: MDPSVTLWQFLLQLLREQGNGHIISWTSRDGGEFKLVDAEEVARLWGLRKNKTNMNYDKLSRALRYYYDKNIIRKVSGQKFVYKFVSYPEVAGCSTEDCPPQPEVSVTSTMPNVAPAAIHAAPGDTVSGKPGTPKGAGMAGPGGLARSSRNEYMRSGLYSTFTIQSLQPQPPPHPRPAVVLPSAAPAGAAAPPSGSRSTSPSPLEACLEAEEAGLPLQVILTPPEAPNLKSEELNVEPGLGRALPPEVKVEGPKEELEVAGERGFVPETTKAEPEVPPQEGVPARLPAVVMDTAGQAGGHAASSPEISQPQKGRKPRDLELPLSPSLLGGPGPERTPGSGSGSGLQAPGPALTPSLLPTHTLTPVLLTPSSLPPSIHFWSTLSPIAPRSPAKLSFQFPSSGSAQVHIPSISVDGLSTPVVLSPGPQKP
# Procedure, shortened: as §1
# GABPA = target: T3, GABPA (Homo sapiens, UniProt Q06546 1-454); settings: protein: recombinant; tags: N-terminal GST; dsDNA, one strand shown
# T3 sequence: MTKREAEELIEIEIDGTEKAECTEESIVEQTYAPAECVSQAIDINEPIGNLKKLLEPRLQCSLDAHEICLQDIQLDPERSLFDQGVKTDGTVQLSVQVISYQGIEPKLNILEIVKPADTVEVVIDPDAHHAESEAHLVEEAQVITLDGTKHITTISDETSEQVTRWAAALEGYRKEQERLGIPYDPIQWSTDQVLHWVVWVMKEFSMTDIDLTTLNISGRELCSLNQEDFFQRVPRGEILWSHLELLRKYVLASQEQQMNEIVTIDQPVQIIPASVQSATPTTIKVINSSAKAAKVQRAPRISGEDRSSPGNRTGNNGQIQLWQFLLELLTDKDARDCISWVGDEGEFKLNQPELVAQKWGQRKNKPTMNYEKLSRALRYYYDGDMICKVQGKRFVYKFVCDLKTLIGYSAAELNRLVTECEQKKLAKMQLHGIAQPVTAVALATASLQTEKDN
# Procedure, shortened: as §1
# ERG = target: T4, ERG (Homo sapiens, UniProt P11308 1-479); settings: protein: recombinant; tags: N-terminal GST; dsDNA, one strand shown
# T4 sequence: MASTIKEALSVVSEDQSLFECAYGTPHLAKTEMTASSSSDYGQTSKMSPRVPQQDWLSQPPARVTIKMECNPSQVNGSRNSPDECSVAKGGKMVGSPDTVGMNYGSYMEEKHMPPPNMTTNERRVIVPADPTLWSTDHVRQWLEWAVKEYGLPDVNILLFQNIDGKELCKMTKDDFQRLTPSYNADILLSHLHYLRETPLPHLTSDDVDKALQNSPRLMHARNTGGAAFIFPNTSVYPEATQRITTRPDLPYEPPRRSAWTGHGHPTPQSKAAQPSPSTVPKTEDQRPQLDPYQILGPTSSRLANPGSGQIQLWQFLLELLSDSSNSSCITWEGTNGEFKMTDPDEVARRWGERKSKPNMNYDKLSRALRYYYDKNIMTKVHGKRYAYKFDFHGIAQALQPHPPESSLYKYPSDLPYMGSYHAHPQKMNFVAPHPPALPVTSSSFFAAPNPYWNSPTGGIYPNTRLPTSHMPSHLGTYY
# Procedure, shortened: as §1
# ELF1 = ELF1 (Homo sapiens, UniProt P32519 1-619); settings: protein: recombinant; tags: N-terminal GST; dsDNA, one strand shown
# Sequence of ELF1 (P32519 whole entry): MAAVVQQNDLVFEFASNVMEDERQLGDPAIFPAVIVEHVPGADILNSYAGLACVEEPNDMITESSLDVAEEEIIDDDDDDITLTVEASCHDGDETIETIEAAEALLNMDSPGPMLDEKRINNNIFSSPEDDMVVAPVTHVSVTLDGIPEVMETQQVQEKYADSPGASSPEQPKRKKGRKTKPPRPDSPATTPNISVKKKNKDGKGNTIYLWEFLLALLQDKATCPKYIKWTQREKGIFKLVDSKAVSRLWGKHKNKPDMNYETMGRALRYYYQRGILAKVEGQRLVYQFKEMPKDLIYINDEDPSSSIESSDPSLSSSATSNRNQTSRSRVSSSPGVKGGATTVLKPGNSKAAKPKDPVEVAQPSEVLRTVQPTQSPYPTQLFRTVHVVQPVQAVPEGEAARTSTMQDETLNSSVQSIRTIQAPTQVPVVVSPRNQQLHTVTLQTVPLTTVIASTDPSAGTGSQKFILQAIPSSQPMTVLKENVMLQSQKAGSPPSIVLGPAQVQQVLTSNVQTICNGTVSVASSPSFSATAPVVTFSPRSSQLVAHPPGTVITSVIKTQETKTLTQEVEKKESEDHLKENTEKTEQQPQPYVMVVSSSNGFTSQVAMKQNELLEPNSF
# Procedure, shortened: as §1
# EHF = target: T5, EHF (Homo sapiens, UniProt Q9NZC4 1-300); settings: protein: recombinant; tags: N-terminal GST; dsDNA, one strand shown
# T5 sequence: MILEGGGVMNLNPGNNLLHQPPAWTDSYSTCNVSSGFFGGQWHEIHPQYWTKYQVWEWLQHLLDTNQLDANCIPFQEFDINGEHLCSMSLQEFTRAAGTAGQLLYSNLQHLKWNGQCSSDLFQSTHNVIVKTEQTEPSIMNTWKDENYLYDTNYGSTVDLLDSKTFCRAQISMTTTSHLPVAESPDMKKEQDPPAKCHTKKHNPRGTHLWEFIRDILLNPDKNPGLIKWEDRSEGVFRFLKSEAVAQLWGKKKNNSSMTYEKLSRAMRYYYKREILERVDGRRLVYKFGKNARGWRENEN
# Procedure, shortened: as §1
# SPI1 = SPI1 (Homo sapiens, UniProt P17947 1-270); settings: protein: recombinant; tags: N-terminal GST; dsDNA, one strand shown
# Procedure, shortened: as §1
# SPIB = SPIB (Homo sapiens, UniProt Q01892 1-262); settings: protein: recombinant; tags: N-terminal GST; dsDNA, one strand shown
# Sequence of SPIB (Q01892 whole entry): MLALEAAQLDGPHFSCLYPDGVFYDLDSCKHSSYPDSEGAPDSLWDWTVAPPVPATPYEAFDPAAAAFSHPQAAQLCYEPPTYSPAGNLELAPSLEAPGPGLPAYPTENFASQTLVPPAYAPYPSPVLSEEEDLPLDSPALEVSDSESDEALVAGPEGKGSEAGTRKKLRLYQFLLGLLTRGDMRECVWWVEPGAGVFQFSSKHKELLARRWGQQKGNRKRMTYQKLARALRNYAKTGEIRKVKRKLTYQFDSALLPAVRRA
# Procedure, shortened: as §1
# ELK3 = target: T6, ELK3 (Homo sapiens, UniProt P41970 1-407); settings: protein: recombinant; tags: N-terminal GST; dsDNA, one strand shown
# T6 sequence: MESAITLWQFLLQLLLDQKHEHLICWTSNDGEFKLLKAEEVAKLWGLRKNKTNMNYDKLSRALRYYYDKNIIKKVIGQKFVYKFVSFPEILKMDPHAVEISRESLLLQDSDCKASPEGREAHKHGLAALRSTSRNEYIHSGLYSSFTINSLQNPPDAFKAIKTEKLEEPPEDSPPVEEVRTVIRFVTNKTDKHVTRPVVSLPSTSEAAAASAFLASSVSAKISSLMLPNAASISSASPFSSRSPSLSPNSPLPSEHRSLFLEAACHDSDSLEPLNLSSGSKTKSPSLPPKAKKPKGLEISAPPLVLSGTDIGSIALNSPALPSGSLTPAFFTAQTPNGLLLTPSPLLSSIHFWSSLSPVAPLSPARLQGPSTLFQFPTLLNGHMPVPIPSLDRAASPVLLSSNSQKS
# Procedure, shortened: as §1
# FEV = target: T7, FEV (Homo sapiens, UniProt Q99581 1-238); settings: protein: recombinant; tags: N-terminal GST; dsDNA, one strand shown
# T7 sequence: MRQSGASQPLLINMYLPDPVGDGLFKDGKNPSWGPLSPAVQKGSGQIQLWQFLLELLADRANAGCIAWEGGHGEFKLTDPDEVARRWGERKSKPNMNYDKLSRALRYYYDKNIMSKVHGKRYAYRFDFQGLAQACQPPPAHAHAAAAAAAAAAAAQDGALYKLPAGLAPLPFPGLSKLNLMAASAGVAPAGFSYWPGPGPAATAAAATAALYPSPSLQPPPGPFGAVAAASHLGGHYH
# Procedure, shortened: as §1
# ETV5 = ETV5 (Homo sapiens, UniProt P41161 1-510); settings: protein: recombinant; tags: N-terminal GST; dsDNA, one strand shown
# Sequence of ETV5 (P41161 whole entry): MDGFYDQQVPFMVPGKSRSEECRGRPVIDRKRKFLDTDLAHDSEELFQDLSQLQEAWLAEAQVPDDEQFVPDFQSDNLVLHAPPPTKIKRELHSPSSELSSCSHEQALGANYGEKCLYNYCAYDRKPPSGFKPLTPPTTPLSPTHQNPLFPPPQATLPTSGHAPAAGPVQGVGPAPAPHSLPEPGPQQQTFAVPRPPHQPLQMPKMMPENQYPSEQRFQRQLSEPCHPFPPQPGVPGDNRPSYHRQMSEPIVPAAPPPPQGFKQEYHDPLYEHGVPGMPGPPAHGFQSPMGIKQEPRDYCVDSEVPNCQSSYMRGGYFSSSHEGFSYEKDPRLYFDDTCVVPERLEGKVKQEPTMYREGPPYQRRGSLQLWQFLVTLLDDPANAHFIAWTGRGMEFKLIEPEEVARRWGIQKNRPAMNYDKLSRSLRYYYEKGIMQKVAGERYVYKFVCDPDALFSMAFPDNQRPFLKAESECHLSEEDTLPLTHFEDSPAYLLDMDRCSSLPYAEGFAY
# Procedure, shortened: as §1
# HSF1 = HSF1 (Homo sapiens, UniProt Q00613 1-529); settings: protein: recombinant; tags: N-terminal GST; chain copies: 3; dsDNA, one strand shown
# Sequence of HSF1 (Q00613 whole entry): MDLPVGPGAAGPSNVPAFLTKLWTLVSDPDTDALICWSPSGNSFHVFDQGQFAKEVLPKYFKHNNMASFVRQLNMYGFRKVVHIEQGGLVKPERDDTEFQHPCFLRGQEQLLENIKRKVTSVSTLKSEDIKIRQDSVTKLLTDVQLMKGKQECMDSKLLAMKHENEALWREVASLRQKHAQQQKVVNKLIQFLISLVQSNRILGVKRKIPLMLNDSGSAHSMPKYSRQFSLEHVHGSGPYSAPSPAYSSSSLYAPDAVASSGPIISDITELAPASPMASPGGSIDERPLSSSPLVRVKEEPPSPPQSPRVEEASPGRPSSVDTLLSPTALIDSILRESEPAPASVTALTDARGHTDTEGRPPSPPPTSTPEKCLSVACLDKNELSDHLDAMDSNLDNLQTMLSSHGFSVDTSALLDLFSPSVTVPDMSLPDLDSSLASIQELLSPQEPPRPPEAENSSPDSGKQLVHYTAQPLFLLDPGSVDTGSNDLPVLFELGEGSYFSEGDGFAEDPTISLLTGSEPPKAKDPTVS
# Procedure, shortened: as §1
# SPIC = target: T8, SPIC (Homo sapiens, UniProt Q8N5J4 1-248); settings: protein: recombinant; tags: N-terminal GST; dsDNA, one strand shown
# T8 sequence: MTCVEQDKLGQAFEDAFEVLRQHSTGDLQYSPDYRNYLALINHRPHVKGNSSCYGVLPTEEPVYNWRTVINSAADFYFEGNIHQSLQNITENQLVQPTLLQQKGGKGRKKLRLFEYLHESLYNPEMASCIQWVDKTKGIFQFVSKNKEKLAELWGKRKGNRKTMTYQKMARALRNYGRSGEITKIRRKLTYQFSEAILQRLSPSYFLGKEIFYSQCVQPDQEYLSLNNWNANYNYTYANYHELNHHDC
# Procedure, shortened: as §1
# ELF4 = ELF4 (Homo sapiens, UniProt Q99607 1-663); settings: protein: recombinant; tags: N-terminal GST; dsDNA, one strand shown
# Sequence of ELF4 (Q99607 whole entry): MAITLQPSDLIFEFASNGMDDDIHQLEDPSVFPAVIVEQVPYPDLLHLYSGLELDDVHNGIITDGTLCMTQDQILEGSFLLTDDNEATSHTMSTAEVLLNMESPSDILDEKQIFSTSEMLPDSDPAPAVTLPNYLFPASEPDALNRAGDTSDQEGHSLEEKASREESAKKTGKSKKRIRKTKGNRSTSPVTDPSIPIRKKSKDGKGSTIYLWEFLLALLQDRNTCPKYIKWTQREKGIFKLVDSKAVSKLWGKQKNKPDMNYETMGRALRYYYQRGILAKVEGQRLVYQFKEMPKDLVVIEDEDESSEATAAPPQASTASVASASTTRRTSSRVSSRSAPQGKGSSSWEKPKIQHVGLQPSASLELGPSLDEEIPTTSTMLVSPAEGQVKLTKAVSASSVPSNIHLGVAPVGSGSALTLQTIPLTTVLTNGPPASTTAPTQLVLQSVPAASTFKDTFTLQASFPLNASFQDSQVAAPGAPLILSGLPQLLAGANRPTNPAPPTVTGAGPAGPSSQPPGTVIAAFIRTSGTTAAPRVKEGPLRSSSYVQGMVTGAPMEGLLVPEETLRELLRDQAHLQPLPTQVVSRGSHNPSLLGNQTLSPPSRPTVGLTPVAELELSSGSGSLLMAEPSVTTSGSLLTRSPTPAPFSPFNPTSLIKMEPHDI
# Procedure, shortened: as §1
# ELK4 = target: T9, ELK4 (Homo sapiens, UniProt P28324-2 1-405); settings: protein: recombinant; tags: N-terminal GST; dsDNA, one strand shown
# T9 sequence: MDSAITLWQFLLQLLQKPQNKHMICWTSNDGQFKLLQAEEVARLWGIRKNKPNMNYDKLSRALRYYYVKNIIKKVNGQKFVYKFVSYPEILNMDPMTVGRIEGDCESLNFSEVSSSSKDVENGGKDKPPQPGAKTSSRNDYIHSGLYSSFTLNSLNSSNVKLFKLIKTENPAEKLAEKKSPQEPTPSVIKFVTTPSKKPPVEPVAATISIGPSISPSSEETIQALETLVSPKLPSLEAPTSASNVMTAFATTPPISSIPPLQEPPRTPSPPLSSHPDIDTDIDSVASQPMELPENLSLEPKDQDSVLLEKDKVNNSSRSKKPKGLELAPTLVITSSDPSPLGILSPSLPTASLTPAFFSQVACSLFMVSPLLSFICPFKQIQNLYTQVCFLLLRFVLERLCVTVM
# Procedure, shortened: as §1
# ETV2 = target: T10, ETV2 (Homo sapiens, UniProt O00321 1-342); settings: protein: recombinant; tags: N-terminal GST; dsDNA, one strand shown
# T10 sequence: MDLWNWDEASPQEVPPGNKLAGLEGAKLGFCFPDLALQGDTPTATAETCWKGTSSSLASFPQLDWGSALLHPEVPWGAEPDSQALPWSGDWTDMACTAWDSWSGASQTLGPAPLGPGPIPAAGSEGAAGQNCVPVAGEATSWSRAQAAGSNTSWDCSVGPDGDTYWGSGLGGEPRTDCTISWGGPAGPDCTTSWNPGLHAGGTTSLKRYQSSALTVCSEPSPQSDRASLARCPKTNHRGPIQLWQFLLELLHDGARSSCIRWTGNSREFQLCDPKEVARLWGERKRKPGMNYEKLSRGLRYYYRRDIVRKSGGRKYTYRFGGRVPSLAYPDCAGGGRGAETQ
# Procedure, shortened: as §1
# ELF3 = target: T11, ELF3 (Homo sapiens, UniProt P78545 1-371); settings: protein: recombinant; tags: N-terminal GST; dsDNA, one strand shown
# T11 sequence: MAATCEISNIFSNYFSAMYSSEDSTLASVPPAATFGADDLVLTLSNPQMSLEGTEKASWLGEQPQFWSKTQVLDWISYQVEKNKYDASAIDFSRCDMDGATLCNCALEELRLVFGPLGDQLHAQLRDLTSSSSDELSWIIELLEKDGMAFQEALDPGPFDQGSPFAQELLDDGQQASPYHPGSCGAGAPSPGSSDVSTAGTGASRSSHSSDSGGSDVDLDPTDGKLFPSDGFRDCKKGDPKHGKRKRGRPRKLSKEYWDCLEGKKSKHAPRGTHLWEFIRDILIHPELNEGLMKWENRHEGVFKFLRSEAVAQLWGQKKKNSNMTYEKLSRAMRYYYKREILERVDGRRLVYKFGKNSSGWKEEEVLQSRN
# Procedure, shortened: as §1
# CRX = CRX (Homo sapiens, UniProt O43186 1-299); settings: protein: recombinant; tags: N-terminal GST; dsDNA, one strand shown
# Sequence of CRX (O43186 whole entry): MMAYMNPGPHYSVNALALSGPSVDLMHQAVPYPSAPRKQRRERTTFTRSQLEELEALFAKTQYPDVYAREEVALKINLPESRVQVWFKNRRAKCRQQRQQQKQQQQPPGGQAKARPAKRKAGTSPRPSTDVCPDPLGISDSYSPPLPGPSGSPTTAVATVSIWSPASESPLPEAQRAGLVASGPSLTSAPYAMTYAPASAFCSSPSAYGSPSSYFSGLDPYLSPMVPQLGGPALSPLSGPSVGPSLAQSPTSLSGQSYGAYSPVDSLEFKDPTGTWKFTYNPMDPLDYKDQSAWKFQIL
# Procedure, shortened: as §1
# ETV1 = ETV1 (Homo sapiens, UniProt P50549 1-477); settings: protein: recombinant; tags: N-terminal GST; dsDNA, one strand shown
# Sequence of ETV1 (P50549 whole entry): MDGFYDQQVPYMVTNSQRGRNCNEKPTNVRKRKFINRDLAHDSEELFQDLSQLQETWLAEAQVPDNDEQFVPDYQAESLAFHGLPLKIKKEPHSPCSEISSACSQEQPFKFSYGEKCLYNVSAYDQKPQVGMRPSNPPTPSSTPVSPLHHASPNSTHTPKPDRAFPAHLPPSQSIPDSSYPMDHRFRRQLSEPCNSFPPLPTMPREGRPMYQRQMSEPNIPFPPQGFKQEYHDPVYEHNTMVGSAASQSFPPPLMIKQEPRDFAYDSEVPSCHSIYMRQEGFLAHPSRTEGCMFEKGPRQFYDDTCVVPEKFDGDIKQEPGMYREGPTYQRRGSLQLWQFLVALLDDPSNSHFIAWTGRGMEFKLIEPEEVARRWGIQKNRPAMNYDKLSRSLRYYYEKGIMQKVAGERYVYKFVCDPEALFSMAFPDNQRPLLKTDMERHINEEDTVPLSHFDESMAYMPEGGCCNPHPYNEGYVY
# Procedure, shortened: as §1
sequence,measurement,setting,value
CTACGA,binding signal,FLI1,"1.16 fold enrichment (6-mer frequency, TF over GST control)"
same,binding signal,ELK1,"1.24 fold enrichment (6-mer frequency, TF over GST control)"
same,binding signal,GABPA,"1.29 fold enrichment (6-mer frequency, TF over GST control)"
same,binding signal,ERG,"1.2 fold enrichment (6-mer frequency, TF over GST control)"
same,binding signal,ELF1,"1.27 fold enrichment (6-mer frequency, TF over GST control)"
same,binding signal,EHF,"1.25 fold enrichment (6-mer frequency, TF over GST control)"
same,binding signal,SPI1,"1.14 fold enrichment (6-mer frequency, TF over GST control)"
same,binding signal,SPIB,"1.23 fold enrichment (6-mer frequency, TF over GST control)"
same,binding signal,ELK3,"1.33 fold enrichment (6-mer frequency, TF over GST control)"
same,binding signal,FEV,"1.34 fold enrichment (6-mer frequency, TF over GST control)"
same,binding signal,ETV5,"1.2 fold enrichment (6-mer frequency, TF over GST control)"
same,binding signal,HSF1,"1.25 fold enrichment (6-mer frequency, TF over GST control)"
same,binding signal,SPIC,"1.17 fold enrichment (6-mer frequency, TF over GST control)"
same,binding signal,ELF4,"1.24 fold enrichment (6-mer frequency, TF over GST control)"
same,binding signal,ELK4,"1.22 fold enrichment (6-mer frequency, TF over GST control)"
same,binding signal,ETV2,"1.47 fold enrichment (6-mer frequency, TF over GST control)"
same,binding signal,ELF3,"1.5 fold enrichment (6-mer frequency, TF over GST control)"
same,binding signal,CRX,"1.21 fold enrichment (6-mer frequency, TF over GST control)"
same,binding signal,ETV1,"1.19 fold enrichment (6-mer frequency, TF over GST control)"
